Structures are written as SMILES. Values joined by “and” are separate entries in the source; they are usually repeats but may differ in a detail not shown here. Equal entries are not always repeated. In all, about 59,000 compounds went through this assay and about 1,500 (2.5%) were called active. Where a call stands in place of a potency, no number is given. Roughly 10% stayed inconclusive and do not appear here. Calls come from the whole dose curve; as a rule, active = well fitted inhibition curve with a large enough effect; inconclusive = small, poorly fitted or top-dose-only effect; inactive = flat fitted curve, though single readings scatter. The full list was thinned out, with actives kept by preference. A structure can be active in one record and inactive in another.
Potency is the fitted concentration of half-maximal effect.

Chain of N-terminal Xaa-Pro-Lys N-methyltransferase 1 (Homo sapiens) (Q9BV86 whole entry, looked up): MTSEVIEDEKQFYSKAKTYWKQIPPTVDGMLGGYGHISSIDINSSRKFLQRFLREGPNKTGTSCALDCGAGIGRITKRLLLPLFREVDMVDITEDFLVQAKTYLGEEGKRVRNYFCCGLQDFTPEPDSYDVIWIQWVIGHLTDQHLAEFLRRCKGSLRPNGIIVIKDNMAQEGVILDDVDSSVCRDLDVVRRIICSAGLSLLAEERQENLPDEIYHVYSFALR

For this experiment, the target named is N-terminal Xaa-Pro-Lys N-methyltransferase 1 (Homo sapiens) (UniProt Q9BV86). In words: Primary qHTS for Inhibitors of N-terminal methyltransferase 1 (NTMT1): MTaseGlo Assay. Note: nearly all actives have a fitted effect of over 65% in size. To be noted: NTMT1 MTase-Glo SAH luminescence, purified enzyme; series mostly up to 114 µM. The text has this:
Assay Submitter (PI): Rong Huang Ph.D.
Purdue University, West Lafayette, IN 47907
The N-terminal methytransferase 1 is the first methyltransferase that methylates protein alpha-N-amines and plays an important role in regulating cell mitosis, chromatin interactions and DNA repair. It is observed to be over-expressed in various cancer patient tissues like malignant melanoma and colorectal cancer tissues. Knockdown of NTMT1 in cancer cells causes cell mitotic defects and enhances sensitivity to DNA damaging chemotherapeutics. […] These critical cellular processes in which NTMT1 is implicated, coupled with emerging links to cellular dysfunction, strengthen the inference that NTMT1 is a compelling novel anticancer target. Progress have been made in understanding the molecular properties of NTMT1 and the biological consequences of protein alpha-N-terminal methylation, but there are no specific small molecule probes available for NTMT1 to fully characterize its MTase activity. To address this unmet need, a panel of assay is created and established to enable quantitative high-throughput screening (qHTS) for novel, potent, and selective small molecule NTMT1 inhibitors. Two orthogonal qHTS that use different reagents (ThioGlo vs. MTaseGlo) are developed for primary robotic screening against the NCATS chemical library of more than 400,000 small molecules. Identified inhibitors are reacquired, validated, and further characterized.
MTaseGlo Assay is a luminescence screen that measure the activity of methyltransferases based on the reaction product S-adenosyl homocysteine (SAH). The substrate SAM is converted to SAH upon enzyme activation. MTase-Glo reagent and detection solution convert SAH to ATP and measure the light from the luciferase reaction.
Materials: NTMT1 enzyme, substrate SPKRIA, control peptide RCC1-6 is provided by the Huang laboratory.
SEQUENCE No. (e.g., 1, 2, 3, etc.); […] (e.g., Cells, Incubation, Reagent, etc.); VALUE; DESCRIPTION
1; Enzyme; 3 uL; Dispense enzyme mixture (final concentrations of 125 nM NTMT1 and 100 uM SAM) into Greiner 1536-well white / solid bottom assay plate (Greiner Bio One, Monroe, NC).
2; Compounds; 23 nL; Compounds and controls were transferred via a Kalypsys Pin Tool (Wako USA) equipped with a 1536-slotted pin array (Wako Automation, Richmond, VA)
3; Incubation; 15 min; Incubate at room temperature
4; Substrate; 1 uL; Dispense 1 uL of substrate at final concentration of 1 uM. Buffer solution was dispensed in control wells. The assay plate was covered with metal lids.
5; Incubation; 30 min; Incubate at room temperature, protected from lights.
6; Reagent; 1 uL; Dispensed 5x MTase-Glo detection reagent (R) into the assay plate. The plate was covered with metal lids.
7; Incubation; 30 min; Incubate the assay plates at room temperature in the dark to allow for SAH to be converted to ADP.
8; Reagent; 5 uL; Dispense 5 uL of 1x MTase-Glo Detection Solution (R) to allow for ADP to be converted to ATP which was then detected with a luciferase reaction.
9; Centrifuge; 15 sec; Centrifuge the assay plate for 15 seconds at 1000 RPM.
10; Incubation; 30 min; Assay plates were incubation at room temperature in the dark.
11; Detection; Luminescence; Plates were read on ViewLux detector (PerkinElmer). Data were normalized to no-enzyme (0% activity) and no-inhibitor (DMSO; 100%) controls, and the resulting percent inhibition data were fitted to a 4-parameter Hill equation using GraphPad Prism.
Background: qHTS replaces the single test concentration by a dilution series.
In the case of `O=C(CNC(=O)c1ccccc1)OC(C(=O)Nc1cc([N+](=O)[O-])ccc1F)c1ccccc1` (stereo unspecified), the Potency entry is “inactive”. On the same count and under the same terms, to `Cc1cc2c(s1)c1cnn(Cc3c(F)cccc3Cl)c(=O)c1n2C` belongs “inactive”.

With `COc1ccc2c(c1)Cc1sc(NC(=O)c3ccccc3Br)nc1-2`, the Potency was 50.1 µM (active). On the same count and under the same terms, the result for `Cc1cc(C)c(/C=C2\C(=O)Nc3ccccc32)[nH]1` reads “inactive”.

With `N#Cc1ccc(N[S+](=O)([O-])c2ccc(Nc3nc(-c4ccccc4)cs3)cc2)cc1`, the Potency entry is “inactive”. The same measure, in the same setting: to `FC(F)(F)c1cc(Cl)cc(-c2ccc(CNc3nc(-c4ccccc4C(F)(F)F)nc4ccccc34)cc2)c1` belongs “inactive”. On the same count and under the same terms, to `O=C(CSc1nnc(-c2cccc([S+](=O)([O-])N3CCCC3)c2)n1-c1ccccc1)Nc1cccc(C(F)(F)F)c1` belongs “inactive”; to `CN(CC(F)(F)F)c1nc(NCc2ccc(-c3cccnc3)cc2)c2ccccc2n1`, “inactive”; to `Cc1[nH]c(/C=C2\C(=O)Nc3ccc(S(=O)(=O)Cc4c(Cl)cccc4Cl)cc32)c(C)c1C(=O)N1CCC[C@@H]1CN1CCCC1`, 11.2 µM (active).

`CCN(CCCNC(=O)c1cc2c(=O)n(CC)c3ccccc3c2s1)Cc1ccccc1`: the Potency was 79.4 µM (active). In the case of `CC[C@H](Nc1ncnc2nc[nH]c12)c1oc2ccccc2c(=O)c1-c1cccc(F)c1`, the Potency entry was “inactive”. On the same count and under the same terms, the result for `Cc1cc(NC(=O)Nc2nnc(-c3ccncc3)s2)ccc1Cl` reads “inactive”; that for `Fc1ccccc1-c1ccc(Nc2nc(-c3ccncc3)nc3ccccc23)cc1F`, “inactive”. The same measure, in the same setting: the result for `COc1cccc(C(=O)Nc2ccc3nc4n(c(=O)c3c2)CCCCC4)c1` reads 50.1 µM (active); that for `COc1ccc(NC(=O)c2cnn3c(C)cc(C)nc23)cc1OC`, “inactive”. Same read-out and setting: to `Oc1ccccc1-c1nc2ccc(Cl)cn2c1Nc1ccc2c(c1)OCCO2` belongs “inactive”.

Regarding `Fc1ccc(Cl)cc1-c1nc(Nc2ccncc2)c2nccnc2n1`, the Potency entry was “inactive and 39.8 µM (active)”. Still for that read-out and setting: to `Cc1ccc(CNc2ccc(N3CCCCC3)cc2)cc1` belongs “inactive”; to `COc1ccc(-c2cncc(NC(=O)c3cccs3)c2)cc1OC`, “inactive”. `COc1ccc(C2Nc3ccccc3C(=O)N2Cc2ccco2)cc1COc1cccc(NC(C)=O)c1` (stereo unspecified): the Potency entry was “inactive”.

Turning to `COc1ccc(NC(=O)c2cnn3c(-c4ccccc4)cc(C)nc23)cc1`, the Potency entry is “inactive”.

For the compound `O=C(Nc1ccc(-c2ccc(Cl)c(Cl)c2)cc1)C1=C(O)c2ccccc2S(=O)(=O)N1`, the Potency entry is “inactive”. The same measure, in the same setting: the result for `Cc1c(Cl)cccc1S(=O)(=O)Nc1nc(CCN2CCOCC2=O)cs1` reads “inactive”; that for `CC(=O)Oc1ccccc1C(=O)Nc1ncc([N+](=O)[O-])s1`, 25.1 µM (active); that for `O=C(OCC#CCSc1nnc(-c2ccco2)o1)c1ccc(F)cc1`, “inactive”.

`CCCN1CCN(CCCNC(=O)c2ccc3nc(Cc4ccccc4)oc3c2)CC1`: the Potency entry was “inactive”. On the same count and under the same terms, to `Cc1ccc(OCCn2c(CCNC(=O)c3ccccc3C(F)(F)F)nc3ccccc32)cc1` belongs “inactive”; to `O=C(Nc1ncc(Cc2ccc(C(F)(F)F)cc2)s1)c1ccc(-c2ccc([N+](=O)[O-])cc2)o1`, “inactive”. With `Cc1ccccc1-c1ccc(NC(=O)c2cccs2)cn1`, the Potency entry was “inactive”. The same measure, in the same setting: the result for `NNc1nnc(NN)c2ccccc12` reads 22.4 µM (active); that for `COc1cc(NS(=O)(=O)c2ccc(C)cc2)ccc1C(=O)Nc1nc(-c2ccccc2)cs1`, “inactive”; that for `Nc1ncnc2c1c(I)cn2[C@@H]1C[C@H](N)[C@@H](O)[C@H]1O`, 2.51 µM (active). As to `Nc1ccc(C(=O)Nc2ccccc2N)cc1`, the Potency entry was “inactive”.

As for `CC(C)(C)C1CCc2c(sc(NC(=O)c3ccccc3F)c2C(=O)N2CCCCC2)C1` (stereo unspecified), the Potency result was “inactive”. The same measure, in the same setting: to `O=S(=O)(NCCCCCCNS(=O)(=O)c1c(F)cccc1F)c1ccc2c(c1)OCCO2` belongs “inactive”; to `C[S+](=O)([O-])c1ccc(-c2ccc(=O)n(CC(=O)NCCc3ccccc3)n2)cc1`, “inactive”. Same read-out and setting: the result for `Cc1cnc(-c2ccccc2C(C)C)nc1NCC1CCN(C)CC1` reads “inactive”; that for `N#Cc1c(N)nc(N)nc1N[C@H](c1nc2c(F)ccc(Cl)c2c(=O)n1-c1cccnc1)C1CC1`, “inactive”. Consider `O=C(NCCc1nc2ccccc2n1CCOc1cccc(Br)c1)C1CCCCC1`, for which the activity change, negative = inhibition was -15.1% [at 57.5 µM] (inactive).

Turning to `Cc1cc(C)n2ncc(C(=O)N3CCCC3)c2n1`, the Potency entry is “inactive”. For the compound `Cc1cc(C)n2ncc(C(=O)Nc3ccc4c(c3)OCCO4)c2n1`, the Potency result is “inactive”. On to `CCOc1cccc(-c2cc(-c3n[nH]c(=O)n3CC)c3ccccc3n2)c1`, for which the Potency result was “inactive”. Regarding `Cc1cc(C)n2ncc(C(=O)Nc3cccc(C#N)c3)c2n1`, the Potency result was “inactive”. On the same count and under the same terms, the result for `O=C(CSc1ncc(CO)n1Cc1ccc(F)cc1)NCc1ccco1` reads “inactive”; that for `COc1cccc(C2c3c(ncn(-c4cccc(Br)c4)c3=N)Oc3ccc4ccccc4c32)c1` (stereo unspecified), “inactive”; that for `CN(C)c1ccc(C(=O)NCC(=O)OC(C(=O)Nc2cc(C(F)(F)F)ccc2Cl)c2ccccc2)cc1` (stereo unspecified), “inactive”.
